The values below come from PubChem BioAssay (NCI).

Holding throughout (test): NCI-60 one-dose screen, 48 h (100 = growth as untreated, 0 = no growth, -100 = all killed)
One assay deals with OVCAR-8 ovarian. Conditions: 10 µM unless noted.
Another assay concerns OVCAR-5 ovarian. The note with it: 10 µM unless noted.
In the next assay the test system is OVCAR-4 ovarian. The note with it: 10 µM unless noted.
The subject of a further assay is SK-OV-3 ovarian. The note with it: 10 µM unless noted.
The next assay deals with IGROV1 ovarian. Conditions: 10 µM unless noted.
A further assay has as its system HS 578T breast. Conditions: 10 µM.
In another assay the test system is NCI/ADR-RES ovarian. Conditions: 10 µM unless noted.
The next assay concerns T-47D breast. Conditions: 10 µM unless noted.
In the next assay the test system is BT-549 breast. The note with it: 10 µM unless noted.
The subject of another assay is MDA-MB-435 melanoma. The note with it: 10 µM unless noted.
In a further assay the test system is SW-620 colon. Conditions: 10 µM unless noted.
In another assay the test system is MCF7 breast. The note with it: 10 µM unless noted.
For the next assay, the system named is HCT-116 colon. The note with it: 10 µM unless noted.
For another assay, the system named is HCC-2998 colon. The note with it: 10 µM unless noted.
The next assay relates to KM12 colon. The note with it: 10 µM unless noted.
A further assay relates to OVCAR-3 ovarian. Conditions: 10 µM unless noted.
The next assay relates to RPMI-8226 leukemia. The note with it: 10 µM unless noted.

This is part of a sample that, as a whole, favours compounds with a hit. Of some 83,000 tested, about 20% had one in any assay.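 Values shown are percent growth following 48 h exposure of cells in 96-well plates to a single concentration of compound; below 10 was considered active.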 A number with no mark means an inactive call. The source made the active and inactive calls.

For the compound `CC(=O)OC1Oc2cc(C)c(C)cc2-c2oc(=O)c(-c3cc4ccccc4oc3=O)cc21` (configuration not stated), the growth in the assay with OVCAR-8 ovarian is 101%; with OVCAR-5 ovarian it was 97.6%; with OVCAR-4 ovarian, 97.2%; in the assay on SK-OV-3 ovarian it was 89.4%; in the assay with IGROV1 ovarian it was 73.8%; in the assay with HS 578T breast it was 423%. Further, the growth in the assay with NCI/ADR-RES ovarian was 94.7%; in the assay on T-47D breast, 91.9%; with BT-549 breast, 129%; in the assay with MDA-MB-435 melanoma, 112%; with SW-620 colon it was 133%; with MCF7 breast, 108%. The growth in the assay on HCT-116 colon was 81.1%; with HCC-2998 colon, 96.2%; with KM12 colon, 103%.

As for `CCCCCCCCCCCCCCCC1=NCC[N+]1(CCO)CCO`, the growth was 37% in the assay on OVCAR-8 ovarian; 43.1% in the assay with OVCAR-5 ovarian; 61.4% with OVCAR-4 ovarian; 95.1% in the assay on SK-OV-3 ovarian; -16% (active) with IGROV1 ovarian; 86.6% in the assay with OVCAR-3 ovarian. Further, the growth with HS 578T breast is 75.2%; in the assay on NCI/ADR-RES ovarian, 71.1%; in the assay with T-47D breast, 78.8%; in the assay on BT-549 breast it was 79.6%; in the assay with MDA-MB-435 melanoma, 30.7%; with SW-620 colon, 57.6%. Besides, the growth in the assay on MCF7 breast is 50.5%; in the assay on HCT-116 colon it was 12.1%; with HCC-2998 colon it was 82.5%.

For `Cc1ccc2nc(CN(CCN(Cc3nc4ccc(C)cc4[nH]3)Cc3nc4ccc(C)cc4[nH]3)Cc3nc4ccc(C)cc4[nH]3)[nH]c2c1`, the growth in the assay on OVCAR-8 ovarian is -71.8% (active); with OVCAR-5 ovarian it was -67.8% (active); with OVCAR-4 ovarian it was -99.2% (active); in the assay with SK-OV-3 ovarian it was -94.6% (active); in the assay with IGROV1 ovarian, -95.2% (active); with OVCAR-3 ovarian, -94.4% (active). Moreover, the growth with HS 578T breast is -74.1% (active); in the assay on NCI/ADR-RES ovarian, -72.5% (active); in the assay on T-47D breast it was -93% (active); in the assay with BT-549 breast, -98.2% (active); in the assay with MDA-MB-435 melanoma, -92.6% (active); in the assay on SW-620 colon, -85.9% (active). In addition, the growth is -95% (active) with MCF7 breast, -96.3% (active) in the assay on HCT-116 colon, -65% (active) with HCC-2998 colon and -95.9% (active) in the assay on KM12 colon.

On to `Cc1cc(O)ccc1C1=NN(c2ccc(S(N)(=O)=O)cc2)C(=O)CC1`, for which the growth in the assay on OVCAR-8 ovarian is 50.1%; with OVCAR-4 ovarian, 59.2%; in the assay with SK-OV-3 ovarian, 64.9%; in the assay on IGROV1 ovarian it was -9.76% (active); with HS 578T breast, 18.8%; in the assay on NCI/ADR-RES ovarian, 22.4%. Moreover, the growth with T-47D breast is 45.8%; with MDA-MB-435 melanoma, -21.1% (active); in the assay with SW-620 colon, 16.2%; in the assay on MCF7 breast, 27.7%; in the assay with HCT-116 colon, 23.3%; in the assay with HCC-2998 colon, 64%.

Consider `CCOC(=O)C1=C(C)NC(SCc2nnc(-c3ccc(Cl)cc3)o2)=NC1c1ccc(Cl)cc1` (configuration not stated), for which the growth in the assay on RPMI-8226 leukemia is 35.8%; in the assay with OVCAR-8 ovarian it was 74.8%; in the assay on OVCAR-4 ovarian, 70%; in the assay with SK-OV-3 ovarian, 82.6%; in the assay on IGROV1 ovarian it was 62.3%; in the assay with OVCAR-3 ovarian, 70.8%. The growth was 83.7% with HS 578T breast; 49.9% with T-47D breast; 75.3% in the assay with BT-549 breast; 69.6% in the assay with MDA-MB-435 melanoma; 49% in the assay with MCF7 breast; 46.2% in the assay with HCT-116 colon. Also, the growth in the assay on HCC-2998 colon is 79.9%; in the assay on KM12 colon, 69.8%.

`COc1cccc(OCC(O)CN2CCN(c3ccccc3)CC2)c1` (configuration not stated): the growth with OVCAR-8 ovarian is 103%; in the assay with OVCAR-5 ovarian, 105%; in the assay on OVCAR-4 ovarian, 97.4%; in the assay with SK-OV-3 ovarian, 106%; with IGROV1 ovarian, 107%; in the assay with OVCAR-3 ovarian, 112%. In addition, the growth is 117% with HS 578T breast; 100% with NCI/ADR-RES ovarian; 100% in the assay with T-47D breast; 121% with MDA-MB-435 melanoma; 112% in the assay on SW-620 colon; 108% in the assay with MCF7 breast. The growth was 112% with HCT-116 colon and 106% with HCC-2998 colon.

`Cc1ccc(O)c(Cc2ccccc2)c1`: the growth in the assay on OVCAR-8 ovarian is 102%; in the assay on OVCAR-5 ovarian it was 104%; in the assay with OVCAR-4 ovarian, 108%; with SK-OV-3 ovarian, 110%; in the assay with IGROV1 ovarian, 132%; in the assay on OVCAR-3 ovarian, 100%. In addition, the growth was 91.3% in the assay with HS 578T breast; 99.7% in the assay on NCI/ADR-RES ovarian; 101% in the assay on T-47D breast; 92.4% in the assay with BT-549 breast; 107% with MDA-MB-435 melanoma; 98.4% in the assay with SW-620 colon. Also, the growth in the assay with MCF7 breast was 114%; in the assay with HCT-116 colon it was 98%; in the assay on HCC-2998 colon, 102%; in the assay with KM12 colon it was 103%.

With `O=[N+]([O-])c1ccccc1CN1CCCCC1`, the growth is 109% in the assay with RPMI-8226 leukemia; 108% in the assay with OVCAR-8 ovarian; 114% with OVCAR-4 ovarian; 127% in the assay with SK-OV-3 ovarian; 114% in the assay on IGROV1 ovarian; 109% in the assay on OVCAR-3 ovarian. Further, the growth in the assay on HS 578T breast is 118%; in the assay with NCI/ADR-RES ovarian, 104%; with T-47D breast, 115%; with BT-549 breast it was 98.4%; in the assay with MDA-MB-435 melanoma it was 109%; in the assay on SW-620 colon it was 106%. The growth with MCF7 breast is 108%; in the assay with HCT-116 colon, 106%; with HCC-2998 colon it was 101%; in the assay on KM12 colon it was 128%.

Regarding `C1=C\CCCCN2CC[C@H]3[C@H](CCCC/C=C\CCCN4C[C@@H](CCCCC/1)C[C@@H]3C4)C2`, the growth with OVCAR-8 ovarian is 77.4%; in the assay with OVCAR-4 ovarian it was 74.2%; with SK-OV-3 ovarian, 83.9%; in the assay on IGROV1 ovarian, -11.3% (active); with OVCAR-3 ovarian, 49.1%; in the assay with HS 578T breast, 9.63% (active). Besides, the growth was 77.5% in the assay with NCI/ADR-RES ovarian; 71.4% in the assay with T-47D breast; 89.5% with BT-549 breast; -70.3% (active) in the assay with MDA-MB-435 melanoma; 79.8% in the assay with SW-620 colon; 22.7% with MCF7 breast. Besides, the growth in the assay with HCC-2998 colon was 22.1%; in the assay with KM12 colon it was 58.1%.

On to `O=C(C(=O)c1cccnc1)c1cccnc1`, for which the growth was 82.6% in the assay with OVCAR-8 ovarian; 100% with OVCAR-5 ovarian; 101% in the assay on OVCAR-4 ovarian; 136% with SK-OV-3 ovarian; 31% in the assay on IGROV1 ovarian; 87.7% in the assay with OVCAR-3 ovarian. Also, the growth was 99% in the assay with HS 578T breast; 97.5% in the assay with NCI/ADR-RES ovarian; 170% with T-47D breast; 119% in the assay on MDA-MB-435 melanoma; 103% in the assay on SW-620 colon; 97.5% in the assay on MCF7 breast. Further, the growth is 99.8% in the assay on HCT-116 colon, 99.1% in the assay on HCC-2998 colon and 108% with KM12 colon.
